Assay results as given in PubChem BioAssay.
Active and inactive are the calls of the source. Unless noted, no rule for the calls is given here.

What was measured:
[1] = system: Wnt5a (protein binding on small-molecule microarray); test: Wnt5a binders on small-molecule microarray, primary screen, biophysical, 635/667 nm fluorescence (AID 1142); conditions: 635 nm fluorescence, higher = more signal;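 also: fluorescence read at 667 nm with signal to noise per printed feature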
[2] = cell viability in Huh7 cells, primary screen, cytotoxicity control for HCV replication inhibitor project, CellTiter-Glo luminescence, basal, 48 h (AID 1143); conditions: Huh7 HCV replicon, higher = more signal, called active from +8 up or from −8 down;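 also: Huh7 hepatoma cells carrying a hepatitis C replication reporter with no stimulus; test concentration not given here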
[3] = P. aeruginosa biofilm formation inhibitors, primary screen, PAO1 strain, BacTiter-Glo luminescence, LB-PBS (AID 1144); conditions: 12 h, higher = more signal
[4] = CREB reporter modulators without forskolin, primary screen, cell-based, PC12, CRE-LacZ reporter, unstimulated (AID 1145); conditions: no forskolin, luminescence, 4.5 h, higher = more signal, called active from +8 up or from −8 down
[5] = CREB reporter modulators under forskolin, primary screen, cell-based, PC12, CRE-LacZ reporter, forskolin-stimulated (AID 1146); conditions: luminescence, 4.5 h, higher = more signal, called active from +8 up or from −8 down;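 also: PC12 cells with 6xCRE LacZ reporter stimulated by forskolin 10 µM; beta-galactosidase reporter signal reflecting CREB driven transcription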
[6] = target: Streptavidin (Streptomyces avidinii) (UniProt P22629); test: streptavidin binders on small-molecule microarray, primary screen, artefact control for SMM compound annotation, biophysical, 635/667 nm fluorescence (AID 1147); conditions: streptavidin binding, higher = more signal;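 also: signal reflects streptavidin binding to arrayed compounds as a control protein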
[7] = small-molecule binders of probe aInhba, primary screen, biochemical, small-molecule microarray, 635/667 nm fluorescence (AID 1148); conditions: higher = more signal;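 also: score merges 667nm spot fluorescence with signal-to-noise for antibody binding to printed compounds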
[8] = target: Torsin-1A (Homo sapiens) (UniProt O14656); test: torsin A binders from cell lysate, primary screen, small-molecule microarray, wild-type, 635/667 nm (AID 1149); conditions: COS7 hTOR1A-WT lysate, 635 nm fluorescence, higher = more signal
[9] = target: Torsin-1A (Homo sapiens) (UniProt O14656); test: small-molecule binders of mutant TOR1A in lysate, primary screen, cell lysate, small-molecule microarray, COS7 lysate, 635/667 nm fluorescence (AID 1150); conditions: COS7 hTOR1A mutant lysate, 635 nm fluorescence, higher = more signal;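 also: score pools 667 nm emission and signal to noise measuring lysate protein binding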
[10] = system: Sonic hedgehog protein (Shh); test: small-molecule binders of Shh protein, primary screen, biochemical, small-molecule microarray, 635/667 nm fluorescence (AID 1151); conditions: small-molecule microarray binding, 635 nm fluorescence; higher = more signal;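 also: Shh protein binding to compounds spotted on small-molecule microarray slides; score combines spot fluorescence intensity with signal-to-noise across triplicate slides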
[11] = E. coli DRC41 culture turbidity changes, primary screen, E. coli filamentation inducer project, strain DRC41, OD650, 48 h (AID 1152);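 also: E. coli MC1000 strain DRC41 lacking acrAB efflux pump and sulA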; conditions: E. coli DRC41 (acrAB sulA), higher = more signal, called active from +8 up or from −8 down
[12] = small-molecule binders of probe aLefty1, primary screen, biochemical, small-molecule microarray, 635/667 nm fluorescence (AID 1153); conditions: higher = more signal;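 also: score merges spot fluorescence with signal-to-noise ratio from the scanned slide images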
[13] = PSAC antagonists in infected red cells, primary screen, cell-based, P. falciparum Indochina, OD700, 1 h (AID 1154); conditions: P. falciparum Indochina infected RBC osmotic lysis, higher = more signal, called active from +8 up or from −8 down
[14] = PSAC antagonists in infected red cells, primary screen, cell-based, P. falciparum Indochina, OD700, 2 h (AID 1155);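 also: lysis reports solute entry through the parasite surface anion channel PSAC; channel blockers reduce lysis of infected cells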; conditions: P. falciparum Indochina infected erythrocytes, osmotic lysis OD700; higher = more signal, called active from +8 up or from −8 down
[15] = osmotic lysis modulators in infected erythrocytes, primary screen, PSAC antagonist project, cell-based, P. falciparum Indochina, OD700, 3 h (AID 1156); conditions: higher = more signal, called active from +8 up or from −8 down
[16] = PSAC antagonists in infected red cells, primary screen, cell-based, P. falciparum Indochina, OD700, 18 h (AID 1157); conditions: P. falciparum Indochina infected erythrocytes, osmotic lysis OD700, 18 h; higher = more signal, called active from +8 up or from −8 down
[17] = modulators of S6 phosphorylation in cells, primary screen, cell-based, A549, cytoblot, luminescence, serum-stimulated (AID 1158); conditions: A549 phospho-S6 cytoblot, 5 h, higher = more signal;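 also: serum-stimulated A549 lung adenocarcinoma cells; signal is phosphorylated S6 detected by cytoblot immunostaining with HRP secondary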
[18] = target: NADPH oxidase 2 (Homo sapiens) (UniProt P04839); test: NOX2-dependent H2O2 signal modulators, primary screen, NOX inhibitor project, cell-based, HEK293-NOX2, PMA-stimulated, Amplex Red fluorescence (AID 1159); conditions: 45 min, higher = more signal, called active from +8 up or from −8 down; also: test concentration not given here
[19] = target: NADPH oxidase 4 (Homo sapiens) (UniProt Q9NPH5); test: NOX4-dependent H2O2 signal modulators, primary screen, NOX inhibitor project, cell-based, HEK293-NOX4, tetracycline-induced, Amplex Red fluorescence (AID 1160); conditions: 45 min, higher = more signal, called active from +8 up or from −8 down
[20] = target: NADPH oxidase 5 (Homo sapiens) (UniProt Q96PH1); test: NOX5-dependent H2O2 signal modulators, primary screen, NOX inhibitor project, cell-based, HEK293-NOX5, Amplex Red fluorescence (AID 1161); conditions: HEK293-NOX5, ionomycin, 45 min, higher = more signal
Sequence of NADPH oxidase 5 (Homo sapiens) (Q96PH1 whole entry, looked up): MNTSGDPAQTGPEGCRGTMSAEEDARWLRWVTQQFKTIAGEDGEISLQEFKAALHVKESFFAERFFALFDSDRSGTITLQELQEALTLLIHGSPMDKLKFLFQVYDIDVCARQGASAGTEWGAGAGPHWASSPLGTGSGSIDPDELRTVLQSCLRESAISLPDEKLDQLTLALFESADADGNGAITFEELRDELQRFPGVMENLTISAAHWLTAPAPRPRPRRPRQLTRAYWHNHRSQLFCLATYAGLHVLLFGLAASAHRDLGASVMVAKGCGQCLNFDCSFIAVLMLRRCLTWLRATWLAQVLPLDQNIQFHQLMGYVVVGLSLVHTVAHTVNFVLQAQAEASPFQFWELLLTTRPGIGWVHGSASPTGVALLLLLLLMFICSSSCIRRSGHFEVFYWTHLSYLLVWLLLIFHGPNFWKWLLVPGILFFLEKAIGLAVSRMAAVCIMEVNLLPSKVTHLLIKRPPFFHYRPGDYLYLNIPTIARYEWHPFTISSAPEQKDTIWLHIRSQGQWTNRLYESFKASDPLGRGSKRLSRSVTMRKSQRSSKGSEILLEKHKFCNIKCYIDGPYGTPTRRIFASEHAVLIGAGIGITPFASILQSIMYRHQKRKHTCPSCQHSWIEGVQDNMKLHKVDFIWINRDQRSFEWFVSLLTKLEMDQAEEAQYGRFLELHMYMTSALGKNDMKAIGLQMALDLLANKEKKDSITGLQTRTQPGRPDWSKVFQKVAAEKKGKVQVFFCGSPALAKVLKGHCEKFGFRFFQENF

Sequence of Streptavidin (Streptomyces avidinii) (P22629 whole entry, looked up): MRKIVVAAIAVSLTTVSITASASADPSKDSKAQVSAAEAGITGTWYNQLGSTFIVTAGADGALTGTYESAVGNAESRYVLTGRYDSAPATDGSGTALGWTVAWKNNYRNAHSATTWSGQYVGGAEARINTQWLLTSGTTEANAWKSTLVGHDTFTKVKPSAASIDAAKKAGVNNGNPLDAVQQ
Sequence of NADPH oxidase 2 (Homo sapiens) (P04839 whole entry, looked up): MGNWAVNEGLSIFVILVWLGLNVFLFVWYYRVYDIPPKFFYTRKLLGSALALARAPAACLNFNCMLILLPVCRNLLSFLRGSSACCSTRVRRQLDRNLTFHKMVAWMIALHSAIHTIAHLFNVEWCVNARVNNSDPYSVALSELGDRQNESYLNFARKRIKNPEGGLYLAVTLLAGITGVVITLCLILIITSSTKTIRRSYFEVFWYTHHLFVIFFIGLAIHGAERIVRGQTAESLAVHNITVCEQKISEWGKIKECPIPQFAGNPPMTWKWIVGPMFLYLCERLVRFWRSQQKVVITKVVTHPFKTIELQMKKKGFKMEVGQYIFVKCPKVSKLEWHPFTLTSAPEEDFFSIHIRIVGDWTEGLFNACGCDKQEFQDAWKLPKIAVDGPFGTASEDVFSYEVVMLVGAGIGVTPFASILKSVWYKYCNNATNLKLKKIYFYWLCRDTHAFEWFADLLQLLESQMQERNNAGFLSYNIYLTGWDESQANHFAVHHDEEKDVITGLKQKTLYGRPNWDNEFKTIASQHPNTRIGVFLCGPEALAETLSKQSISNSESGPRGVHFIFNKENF
Sequence of NADPH oxidase 4 (Homo sapiens) (Q9NPH5 whole entry, looked up): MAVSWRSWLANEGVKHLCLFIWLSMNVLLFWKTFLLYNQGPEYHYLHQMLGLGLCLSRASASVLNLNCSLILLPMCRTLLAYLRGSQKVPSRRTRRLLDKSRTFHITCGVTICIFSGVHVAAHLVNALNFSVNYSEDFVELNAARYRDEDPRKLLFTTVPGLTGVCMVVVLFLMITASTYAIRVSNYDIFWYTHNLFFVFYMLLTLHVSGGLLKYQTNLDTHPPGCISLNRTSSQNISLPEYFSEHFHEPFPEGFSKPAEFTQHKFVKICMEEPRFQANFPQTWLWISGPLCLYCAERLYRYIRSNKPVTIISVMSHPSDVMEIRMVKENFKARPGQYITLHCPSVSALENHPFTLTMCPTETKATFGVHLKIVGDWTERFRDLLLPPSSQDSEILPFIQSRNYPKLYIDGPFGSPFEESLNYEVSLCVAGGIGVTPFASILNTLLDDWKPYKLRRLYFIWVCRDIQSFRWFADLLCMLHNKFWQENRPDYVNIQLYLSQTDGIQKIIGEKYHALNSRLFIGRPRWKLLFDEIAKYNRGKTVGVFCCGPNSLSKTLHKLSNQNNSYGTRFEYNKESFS
Sequence of Torsin-1A (Homo sapiens) (O14656 whole entry, looked up): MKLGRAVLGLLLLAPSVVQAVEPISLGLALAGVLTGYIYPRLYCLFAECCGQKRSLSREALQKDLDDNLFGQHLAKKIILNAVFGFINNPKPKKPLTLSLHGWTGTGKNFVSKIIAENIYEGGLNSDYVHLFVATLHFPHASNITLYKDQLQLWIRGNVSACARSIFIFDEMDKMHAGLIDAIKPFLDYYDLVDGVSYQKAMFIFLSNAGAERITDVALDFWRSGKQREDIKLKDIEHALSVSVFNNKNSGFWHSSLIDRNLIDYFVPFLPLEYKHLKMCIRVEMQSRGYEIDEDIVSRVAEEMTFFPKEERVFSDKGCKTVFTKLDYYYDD

Row | SMILES | composite z-score [1] | z-score [2] | z-score [3] | z-score [4] | z-score [5] | composite z-score [6] | composite z-score [7] | composite z-score [8] | composite z-score [9] | composite z-score [10] | z-score [11] | composite z-score [12] | z-score [13] | z-score [14] | z-score [15] | z-score [16] | z-score [17] | z-score [18] | z-score [19] | z-score [20]
1 | O=C(NCC(F)(F)F)[C@@H]1c2ccccc2C(=O)N(Cc2ccccc2Cl)[C@H]1c1ccc(CO)cc1 | -0.234 | 0.197 (inactive) | 0.072 (inactive) | 0.414 (inactive) | -0.65 (inactive) | -1.38 | -0.176 | -0.495 | 0.986 | -0.59 | 0.774 (inactive) | -0.27 | 1.88 (inactive) | 0.839 (inactive) | 0.62 (inactive) | 0.157 (inactive) | -0.217 | -0.138 (inactive) | 0.22 (inactive) | -0.0659
2 | COC(=O)C1=CC(c2ccc(CO)cc2)=CC(c2cccs2)N(Cc2cccc(OC(F)(F)F)c2)C=C1C(=O)OC (stereo not given) | 0.0365 | -3.08 (inactive) | 0.714 (inactive) | 0.0924 (inactive) | -0.287 (inactive) | 2.29 | 0.248 | 0.947 | 0.76 | 0.381 | -1.66 (inactive) | 0.641 | 10.9 (active) | 1.87 (inactive) | 0.615 (inactive) | 1.43 (inactive) | -0.264 | -1.76 (inactive) | -1.96 (inactive) | -2.87
3 | COc1ccc(CCN2C(=O)[C@@]3(c4ccc([N+](=O)[O-])cc4)CC(=O)N(CC45CC6CC(CC(C6)C4)C5)[C@@H]3c3ccc(CO)cc32)cc1 | -0.209 | -0.252 (inactive) | 0.655 (inactive) | 0.155 (inactive) | -0.036 (inactive) | -0.168 | 0.333 | 0.16 | 0.335 | 0.483 | 0.683 (inactive) | 0.585 | 1.39 (inactive) | 0.77 (inactive) | 0.393 (inactive) | 0.427 (inactive) | -0.385 | -0.447 (inactive) | -0.968 (inactive) | 1.43
4 | NC(=O)NCC#Cc1ccc2c(c1)[C@]1(C(=O)N2)[C@H](c2ccccc2OCCO)N2[C@H](c3ccccc3)[C@H](c3ccccc3)OC(=O)[C@H]2[C@@H]1C(=O)N1CCN(c2ncccn2)CC1 | -0.186 | -4.21 (inactive) | -0.681 (inactive) | -0.0515 (inactive) | 0.889 (inactive) | 0.182 | -0.0762 | 0.0759 | 0.272 | 0.831 | 2.11 (inactive) | 0.445 | 3.42 (inactive) | 0.449 (inactive) | 0.229 (inactive) | -1.44 (inactive) | 2.08 | 1.09 (inactive) | 0.958 (inactive) | -0.596
5 | CCOC(=O)C[C@H]1[C@H](OC(=O)Cc2ccc3c(c2)OCO3)[C@@H](NC(=O)c2ccc3ccccc3c2)c2cc(OCCCO)ccc2N1C(=O)Cc1ccc(OC)cc1 | -0.0175 | -0.602 (inactive) | -0.0536 (inactive) | 4.83 (inactive) | 0.135 (inactive) | 0.348 | 0.386 | 0.242 | 0.485 | 0.673 | 2.54 (inactive) | -0.0626 | 18 (active) | 2.41 (inactive) | -1.47 (inactive) | -0.15 (inactive) | 2.6 | -0.629 (inactive) | 0.799 (inactive) | 1.08
6 | COCCOC(=O)N1C(=O)[C@@]2(c3cc(C#CC4=CCCCC4)ccc31)[C@H](C(=O)NC[C@H](O)c1ccccc1)[C@H]1C(=O)O[C@H](c3ccccc3)[C@H](c3ccccc3)N1[C@@H]2c1ccccc1OCCO | 0.255 | -5.75 (inactive) | 0.423 (inactive) | 0.48 (inactive) | -0.99 (inactive) | 0.634 | 0.243 | 0.453 | 0.509 | 1.53 | -0.499 (inactive) | 0.705 | 3.23 (inactive) | 1.95 (inactive) | -0.032 (inactive) | 1.78 (inactive) | -0.178 | 1.53 (inactive) | 0.911 (inactive) | 1.2
7 | C[C@@H]1NC(=O)[C@H](Cc2ccccc2)NC(=O)[C@@]23C(=O)N[C@@H](Cc4ccccc4)C2[C@H](C)[C@@]2(C)O[C@H]2C3/C=C/C/C=C\CNC1=O (stereo not given in full) | -0.401 | 0.0081 (inactive) | 0.683 (inactive) | 0.125 (inactive) | 0.349 (inactive) | -0.528 | -0.128 | -0.0926 | -0.0686 | 0.596 | -1.13 (inactive) | -0.169 | 1.87 (inactive) | 0.316 (inactive) | 0.134 (inactive) | -0.0643 (inactive) | -0.248 | 0.832 (inactive) | -0.951 (inactive) | 0.906
8 | CCCC=C(CCC)[C@@H](NS(=O)(=O)c1ccc(-c2ccccc2)cc1)c1ccc(C(=O)OC)cc1 | -0.228 | -3.56 (inactive) | -0.308 (inactive) | -0.182 (inactive) | -0.289 (inactive) | 0.111 | -0.0791 | -0.269 | -0.383 | -0.948 | -2.25 (inactive) | -0.202 | 0.757 (inactive) | -0.515 (inactive) | 0.248 (inactive) | -1.71 (inactive) | 2.45 | -4.5 (inactive) | -4.82 (inactive) | -2.09
